Test results taken from ChEMBL document CHEMBL4513151, “CO-ADD screening of Institut Català d'Investigació Química (Spain) compounds”.
Several values for one entry are separate records, joined by “and”; a condition that tells them apart may be missing. Equal entries are not always repeated. Potency and affinity values are given separately.

Legend:
Staphylococcus aureus = details: Concentration 32 ug.mL-1, ASSAY_TEST Inhibition of Bacterial Growth, detection method Absorption (OD600), MEDIA CAMHB, plate type 384well, NBS, CORNING #3640, time 18 hr
Escherichia coli = details: Concentration 32 ug.mL-1, ASSAY_TEST Inhibition of Bacterial Growth, detection method Absorption (OD600), MEDIA CAMHB, plate type 384well, NBS, CORNING #3640, time 18 hr

SMILES	Inhibition (Staphylococcus aureus; 32 ug/mL)	Inhibition (Escherichia coli; 32 ug/mL)	Inhibition (Staphylococcus aureus) [%]	Inhibition (Escherichia coli) [%]
C[C@]12CC[C@@](C3CC3)(O1)[C@H]1C=C[C@H](OC(=O)c3ccccc3)[C@H]12	14.3% and 9.5%	-1.08% and -3.45%	–	–
C[C@]12CC[C@@](C)(O1)[C@H]1C=C[C@H](OC(=O)c3ccccc3)[C@H]12	–	–	17.97	0.47
C[C@]12CC[C@@H](O1)[C@H]1C=C[C@H](OC(=O)c3ccccc3)[C@H]12	–	–	21.38	2.42
C=C1CC(C(=O)OC)(C(=O)OC)C[C@@H]1[C@H](c1ccccc1)n1ccc2ccccc21	–	–	19.16	2.95
C[C@]12CC[C@@](c3ccc4ccccc4c3)(O1)[C@H]1C=C[C@H](OC(=O)c3ccccc3)[C@H]12	–	–	16.21	-2.58
C=C1CC(C(=O)OC)(C(=O)OC)C[C@@H]1[C@H](c1ccccc1)n1ccc2ccc(Cl)cc21	–	–	17.85	1.22
C=C1CC(C(=O)OC)(C(=O)OC)C[C@@H]1[C@@H](NS(=O)(=O)c1ccc(C)cc1)c1ccccc1	–	–	21	-0.02
C[C@]12CC[C@@](C3CCCC3)(O1)[C@H]1C=C[C@H](OC(=O)c3ccccc3)[C@H]12	–	–	23.21	7.38
C[C@@H]1CC(=O)C=C2C(=O)[C@@H]3[C@@H](C3(C)C)[C@]21C	–	–	24.26	3.69
C[C@]12CC[C@@](c3ccc(C(F)(F)F)cc3)(O1)[C@H]1C=C[C@H](OC(=O)c3ccccc3)[C@H]12	20.36% and 17.47%	2.03% and 5%	–	–
